About 79,000 compounds went through this panel and 15% of them were active in at least one assay; those are over-represented in the sample as a whole. A number with no mark means an inactive call. Calls of active or inactive are those of the source. Rule as the data show it: active = growth inhibition above about 70%; inactive = the rest.
assay: NCI Yeast Anticancer Drug Screen. Data for the bub3 strain (AID 167); settings: S. cerevisiae bub3 mutant strain, at 50.0 µM, stronger effect = higher value
Outline: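 Mutant yeast screening strain plus compound; vehicle-treated cultures serve as the 0% inhibition reference.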

SMILES	growth inhibition
O=[N+]([O-])c1cccc(S(=O)(=O)N/N=C/c2cc(I)cc([N+](=O)[O-])c2O)c1	4.7%
COc1cc(N=Nc2cccc(S(N)(=O)=O)c2)c2ccccc2c1N	94.4% (active)
O=S(=O)(c1ccc(O)cc1)c1ccc(Cl)cc1	56.2%
C[N+](C)=c1ccc2nc3c(cc(NCCCNc4cc5oc6cc(=[N+](C)C)ccc-6nc5c5ccccc45)c4ccccc43)oc-2c1	64%
CC(C)(C)C(=O)/C=C/c1ccc2ccccc2n1	34.1%
CSc1ccc(/C=N/NC(N)=S)cc1	86.5% (active)
CN(C)c1ccc(/C=C(\C#N)c2c(F)cccc2F)cc1	13.3%
O=C(/C=C\c1ccccc1)N1c2ccccc2CC1c1c[nH]c2ccccc12 (stereo not given)	-2.1%
COc1cccc(C2c3cc4c(cc3OC(Nc3ccccc3)C2C)OCO4)c1O (stereo not given)	53.1%
CC(/C=C/c1cccs1)=N\C(=S)NC(N)=S	77.8% (active)
C=C1C(=O)O[C@H]2[C@H](OC(C)=O)[C@@H](C)CCC/C(C)=C/CC[C@@]3(C)O[C@@H]3C[C@@H]12	93% (active)
CC(=O)O/C=C\COC(C)=O	86.3% (active)
Cn1cc(NC(=O)c2cc(NC(=O)CCCCCCCCC(=O)Nc3cc(C(=O)Nc4cc(C(=O)NCCC(N)N)n(C)c4)n(C)c3)cn2C)cc1C(=O)NCCC(=N)N	91.5% (active)
CCCCCCCNCCCCCC	67.1%
Cc1ccc(S(=O)(=O)N(c2ccccc2-c2ccccc2)C(C)C(=O)O)cc1 (stereo not given)	82.5% (active)

From PubChem BioAssay (NCI)
